Screens from PubChem BioAssay.
Most compounds without a hit are left out; they make up all but 7.9% or so of the library.
SW480 rerep: A quantitative high throughput screen for small molecules that induce DNA re-replication in SW480 colon adenocarcinoma cells. SW480 DNA re-replication, Hoechst DNA content imaging, 48 h. Potency, µM (doses to about 46.1 µM), actives largely listed as activators. 340,000 compounds, 1.8% hits. AID 624297, 2012; further: nearly all actives have a fitted effect of over 55% in size
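Compounds, transferred as 23 nL by pin tool, were incubated with cells for 48 hr; DNA content per nucleus was then quantified by Hoechst staining and fluorescence plate imaging.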
MCF10A rerep: A quantitative high throughput screen for small molecules that induce DNA re-replication in MCF 10a normal breast cells | Potency, µM (highest dose often 46.1 µM), hits mostly activators | 350,000 compounds, 2.9% hits | MCF 10A DNA re-replication, Hoechst nuclear intensity, 48 h | AID 624296, 2012; further: nearly all actives have a fitted effect of over 50% in size
KB-3-1 cytotox: qHTS assay for MDR1-selective chemotherapeutics: Primary screen using the parental adenocarcinoma cell KB-3-1; KB-3-1 viability, CellTiter-Glo ATP luminescence, 72 h; Potency, µM (series often up to 46.1 µM), actives largely listed as cytotoxic; 400,000 compounds, 1.4% hits; further: nearly all actives have a fitted effect of over 60% in size
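Cytotoxicity in the drug-sensitive parental line KB-3-1 was scored as loss of CellTiter-Glo luminescence following 72 h incubation with compound. Values come from curve fitting of normalized concentration-response data.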
HT1080 IDH1KD tx: qHTS for induction of synthetic lethality in tumor cells producing 2HG: qHTS for the HT-1080-IDH1KD cell line. 360,000 compounds, 2% hits. HT-1080 IDH1 knockdown viability, ATP luminescence, 48 h. Potency, µM (highest dose often 46.1 µM), actives largely listed as cytotoxic
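HT-1080-IDH1KD cells (IDH1 knocked down), 750/well in RPMI with 5% FBS, treated with compound 48 h at 37 degrees C. Viability by CellTiter-Glo luminescence, normalised to DMSO and no-cell wells; concentration-response curves classed.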
KB-V1 cytotox: qHTS assay for MDR1-selective chemotherapeutics: Primary screen using the drug-selected MDR subline cells KB-V1; Potency, µM (series often up to 46.1 µM), actives largely listed as cytotoxic; 400,000 compounds, 3.4% hits; KB-V1 MDR cells viability, CellTiter-Glo, 72 h; further: nearly all actives have a fitted effect of over 60% in size
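Potencies derive from concentration-effect curves fitted to normalized luminescence (CellTiter-Glo) of KB-V1 cells treated for 72 h at 37 degrees C in phenol-red-free DMEM containing 10% FBS.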
HT1080NT lethal: qHTS for induction of synthetic lethality in tumor cells producing 2HG: qHTS for the HT-1080-NT fibrosarcoma cell line; Potency, µM (highest dose often 46.1 µM), most hits filed as cytotoxic; 360,000 compounds, 1.6% hits; HT-1080-NT fibrosarcoma viability, CellTiter-Glo ATP luminescence, 48 h; AID 686970, 2013;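 further: NT is the 2HG producing partner of a matched IDH1 knockdown line; nearly all actives have a fitted effect of over 55% in size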
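HT-1080-NT; 750 cells/well; 5% FBS RPMI; 48 h compound, 37 degrees C; CellTiter-Glo luminescence; curve fitting and curve-class assignment.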
Hits are given with their value; – = inactive; ? = inconclusive; · = not tested or not shown; [ ] = another dose, or the depositor's remark. The call rests on the fitted dose curve; in most records, active means well fitted curve in the direction sought with a large enough effect; inconclusive means small, poorly fitted or top-dose-only effect, or another doubt; inactive means no such curve, though single readings can be large; an effect the other way counts as inactive or inconclusive.

SMILES | SW480 rerep | MCF10A rerep | KB-3-1 cytotox | HT1080 IDH1KD tx | KB-V1 cytotox | HT1080NT lethal
COc1cccc2sc(Nc3nnc(-c4ccc(F)cc4)o3)nc12 | ? | 25.9µM | – | – | – | –
O=C(Nc1cccc(C(=O)N2CCCc3ccccc32)c1)c1ccccc1 | ? | 15µM | ? | 23µM | 21µM | ?
O=C(Nc1ccc(F)cc1)c1cccnc1Oc1ccccc1 | – | – | – | – | – | –
CCCCn1nnnc1C(c1ccccc1)N1CCN(c2ccccn2)CC1 (centres undefined) | · | · | – | – | – | –
CCOc1cc2c3c(c1)C(C)CC(C)(C)N3C(=O)C2=O (centres undefined) | ? | ? | – | – | 15µM | –
Cc1c2ccccc2c(C)c2c1ccc1ccccc12 | 1.8µM | ? | – | ? | – | ?
CCc1ccc(NC(=O)C(C)OC(=O)c2cc(=O)[nH]c3ccc(S(=O)(=O)Nc4ccc(F)cc4)cc23)cc1 (centres undefined) | – | 21µM | – | – | ? | –
COc1ccc(NC(=O)c2c(N)no[n+]2[O-])cc1 | – | ? | ? | 0.73µM | – | 0.73µM
COc1ccc(OC)c2sc(N3CCN(C(=O)c4ccc5ncsc5c4)CC3)nc12 | – | – | – | – | – | –
Cc1ccc(C(=O)N2CCC2(C)C(=O)NC(C)C)cc1 (centres undefined) | · | · | – | – | – | –
CCOc1cc(CNCCSc2nnnn2C)cc(Br)c1OCc1ccccc1F | ? | ? | – | ? | ? | ?
CNS(=O)(=O)c1cccc(C(=O)OCc2cc(Cl)cc3c2OCOC3)c1 | – | ? | – | – | 18µM | –
CN(Cc1cccs1)C(=O)COc1cccc2c1OC(C)(C)C2 | – | – | – | – | 18µM | –
NC(CO)(CO)CO | – | – | · | · | · | ·
COc1ccccc1CNC(=O)C(=O)NCCC1CCCCN1S(=O)(=O)c1ccccc1 (centres undefined) | – | – | – | – | – | –
CC(=O)N1c2ccc(S(=O)(=O)N3CCCCCC3)cc2CC1C(=O)NC(C)C (centres undefined) | · | · | – | · | – | ·
COCC(C)NC(C(=O)Nc1ccc(Cl)c([N+](=O)[O-])c1)c1ccccc1 (centres undefined) | – | – | – | – | 16µM | –
CCc1ccc(CN(C)C(=O)c2cc(COc3cc(C)c(Cl)c(C)c3)on2)nc1 | – | 23.1µM | – | ? | – | ?
COC(=O)c1ccccc1NC(=O)C1=C(C)C(=O)OC12CCCCCC2 | · | · | – | · | – | ·
Cc1cc(C)nc(/N=C(\N)Nc2ccc(OCCC(C)C)cc2)n1 | – | ? | ? | 23µM | ? | 15µM
CCOC(=O)c1cc2c(c(-c3cccc(-c4cc5ccccc5o4)c3)n1)[C@@H](CCO)N(S(=O)C(C)(C)C)C2 (some centres undefined) | · | · | – | ? | – | ?
COc1ccccc1N1CCN(CCCNC(=O)c2nnc(Cc3c(F)cccc3Cl)o2)CC1 | · | · | – | · | ? | ·
COc1cccc(CNc2nc3c(-c4cccc(C)c4)nnn3c3ccccc23)c1 | · | · | – | · | – | ·
CC(=O)NCCCS(=O)(=O)O | – | – | · | · | · | ·
O=C(CSc1nc2ccsc2c(=O)n1Cc1ccc(C(=O)O)cc1)NCc1ccco1 | – | – | – | – | – | –
SMILES | SW480 rerep | MCF10A rerep | KB-3-1 cytotox | HT1080 IDH1KD tx | KB-V1 cytotox | HT1080NT lethal
CCCCC[C@@H](C)N1C[C@H](COCc2ccccc2)Oc2cc(N3CC[C@H](O)C3)ccc2S1(=O)=O | · | · | ? | ? | – | ?
CCOc1ccc(S(=O)(=O)N(C)CCO)cc1-c1nc2c(C(C)(C)C)nn(C)c2c(=O)[nH]1 | – | – | ? | – | 10.3µM | –
C[C@H](O)[C@@H]1CN2CCc3c([nH]c4ccc(-c5ccc6c(c5)OCO6)cc34)[C@@H]2C[C@@H]1N(C)C(=O)NC1CCCCC1 | · | · | 0.581µM | – | ? | –
O=S(=O)([N-]c1nc2ccccc2nc1-n1cc[n+](Cc2ccccc2)c1)c1ccc(Br)cc1 | 18µM | 18µM | – | – | – | –
O=C(Nc1ccccc1)Nc1nnc(Cc2ccccc2F)s1 | –[9.22 µM] | – | – | – | – | –
Cn1ncc2c(Nc3ccc(-c4ccccc4)cc3)ncnc21 | ? | – | – | ? | – | 11µM
CCOc1cccc(C2CC(=O)Nc3cc(OC)c(OC)cc32)c1 (centres undefined) | – | – | – | – | – | –
CC(=O)N1c2ccccc2C(=O)C1N1CCN(c2cccc(C)c2C)CC1 (centres undefined) | · | · | – | · | – | ·
Cc1ccc(NC(=S)NCC(C)CSc2ccc(Cl)cc2)cc1 (centres undefined) | ? | – | – | – | – | –
CS(=O)(=O)c1sc2nc(-c3cccs3)cc(-c3ccccc3)c2c1N | ? | 18µM | – | – | – | –
O=C(c1c[nH]c(C(=O)C(Cl)(Cl)Cl)c1)c1ccc(F)cc1Cl | – | – | – | 25.9µM | – | –
COc1ccc(S(=O)(=O)N2CCOCC2)cc1NC(=O)COc1cccnc1[N+](=O)[O-] | – | 0.581µM | – | – | – | –
O=C(CNCc1ccc(Cl)cc1)Nc1ccc(C(=O)N2CCCCC2)cc1 | – | – | – | – | – | –
Cc1ccc(Cl)cc1N1CCN(CCNC(=O)Nc2ccccc2Cl)CC1 | · | · | – | · | – | ·
Cc1ccc(S(=O)(=O)Nc2ccc(Nc3nccn4c(-c5cccc(OC(F)(F)F)c5)cnc34)cc2)cc1 | · | · | ? | ? | ? | 18.4µM
COCCNC(=O)c1ccc2c(c1)nc(C)n2-c1cccc(F)c1 | – | – | – | – | 21µM | –
c1ccc2sc(C3CCN(Cc4nnnn4Cc4ccc5c(c4)OCO5)CC3)nc2c1 | – | ? | 23µM | – | 16µM | –
COc1cc(C2C(C#N)=C(N)Oc3cc(O)ccc32)cc2c1OCO2 (centres undefined) | – | ? | ? | 20.6µM | ? | ?
O=C(c1ccccc1)c1sc(N2CCCCCC2)nc1-c1ccccc1 | – | ? | ? | – | ? | –
CCOc1ccccc1C(=O)Nc1cc(OC)ccc1OC | – | – | – | ? | 14.6µM | –
C[C@H](NC(=O)C1CCN(S(=O)(=O)c2ccccc2)CC1)C(=O)NCc1cccnc1 | · | · | – | – | ? | –
O=c1c2ccccc2oc2ccc(NCCCN3CCOCC3)cc12 | – | – | – | – | ? | –
COc1ccccc1C(=O)NCCn1cc(SCc2ccc(C)cc2)c2ccccc21 | · | · | – | · | – | ·
